Screening data as filed in PubChem BioAssay.
The sample as a whole holds a higher share of hits than the screen did.
HT1080-NT tox: qHTS for induction of synthetic lethality in tumor cells producing 2HG: qHTS for the HT-1080-NT fibrosarcoma cell line | HT-1080-NT fibrosarcoma viability, CellTiter-Glo ATP luminescence, 48 h | Potency, µM (highest dose often 46.1 µM), inactives show at the top dose activity, negative = less viability, usual class: cytotoxic | actives 1.6% (n = 360,000) | AID 686970, 2013;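 further: NT is the 2HG producing partner of a matched IDH1 knockdown line; potency means the concentration at half of the fitted maximal effect; 0% = DMSO-treated cells and -100% = media-only wells without cells; nearly all actives have a fitted effect of over 55% in size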
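Viability of the 2HG-overproducing fibrosarcoma line after 48 hours of compound exposure at 37 degrees C was determined by luminescence with CellTiter-Glo, and concentration-effect curves were then fitted and categorized.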
HT1080 IDH1KD tx: qHTS for induction of synthetic lethality in tumor cells producing 2HG: qHTS for the HT-1080-IDH1KD cell line; HT-1080 IDH1 knockdown viability, ATP luminescence, 48 h; actives 2% (n = 360,000); Potency, µM (titrated, usually from 46.1 µM), for the others: at the highest dose activity, negative = toxicity, hits mostly cytotoxic;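 further: potency means the concentration at half of the fitted maximal effect; 0% = DMSO wells and -100% = cell-free medium wells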
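HT-1080-IDH1KD cells (IDH1 knocked down), 750/well in RPMI with 5% FBS, treated with compound 48 h at 37 degrees C. Viability by CellTiter-Glo luminescence, normalised to DMSO and no-cell wells; concentration-response curves classed.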
IL1B secr inh: qHTS for Inhibitors of Inflammasome Signaling: IL-1-beta AlphaLISA Primary Screen; THP-1 LPS/ATP IL-1B secretion, AlphaLISA, 16 h; stronger effect = lower value; activity change, % at 57.5 µM; actives 4.7% (n = 360,000); in the data active means activity change below about -50%; inconclusive means mostly about -30% to -49%
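Secreted IL-1B measured by AlphaLISA bead assay after 16 h compound exposure of THP-1 cells; compounds (final up to 57.5 uM) added 1 h before LPS (250 ng/mL) and ATP (1.25 mM) stimulation; lower signal means less secretion.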
TDP1 cell CPT: qHTS for Inhibitors of human tyrosyl-DNA phosphodiesterase 1 (TDP1): qHTS in cells in presence of CPT; chicken DT40 Tdp1-/-;hTDP1 cells + 20 nM CPT, ATP luminescence, 48 h; Potency, µM (highest dose often 46.2 µM), for the others: at the highest dose activity change, negative = growth inhibition, most hits filed as inhibitors; actives 12% (n = 420,000); AID 686979, 2013; further: potency means the concentration at half of the fitted maximal effect; nearly all actives have a fitted effect of over 55% in size
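Chicken DT40 Tdp1-/- cells complemented with human TDP1, 400 cells/well, exposed to compounds plus 20 nM camptothecin for at least 48 h at 37 C; viability read as ATP content by CellTiter-Glo luminescence.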
TDP1 cell noCPT: qHTS for Inhibitors of human tyrosyl-DNA phosphodiesterase 1 (TDP1): qHTS in cells in absence of CPT | actives 15% (n = 420,000) | AID 686978, 2013 | DT40 Tdp1-/- hTDP1 cells, no CPT, ATP luminescence, 48 h | Potency, µM (highest dose often 46.2 µM), inactives show at the highest dose activity change, negative = growth inhibition, hits mostly inhibitors; further: potency means the concentration at half of the fitted maximal effect; nearly all actives have a fitted effect of over 55% in size
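Seeded 400 DT40-hTDP1 cells/well (vehicle DMSO, no 20 nM CPT); pinned compounds; ≥48 hr at 37 °C; CellTiter-Glo luminescence as viability measure.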
ALOX12 inh: Primary qHTS assay for inhibitors of human arachidonate 12S-lipoxygenase (ALOX12): Round 2; Polyunsaturated fatty acid lipoxygenase ALOX12 (Homo sapiens), P18054; purified 12hLO, xylenol orange hydroperoxide absorbance; Potency, µM (doses to about 108 µM), for the others: at the highest dose activity change, negative = inhibition, usual class: inhibitors; actives 1.1% (n = 580,000); AID 1671190, 2021; further: potency means the concentration at half of the fitted maximal effect
Target sequence (P18054 whole entry, looked up): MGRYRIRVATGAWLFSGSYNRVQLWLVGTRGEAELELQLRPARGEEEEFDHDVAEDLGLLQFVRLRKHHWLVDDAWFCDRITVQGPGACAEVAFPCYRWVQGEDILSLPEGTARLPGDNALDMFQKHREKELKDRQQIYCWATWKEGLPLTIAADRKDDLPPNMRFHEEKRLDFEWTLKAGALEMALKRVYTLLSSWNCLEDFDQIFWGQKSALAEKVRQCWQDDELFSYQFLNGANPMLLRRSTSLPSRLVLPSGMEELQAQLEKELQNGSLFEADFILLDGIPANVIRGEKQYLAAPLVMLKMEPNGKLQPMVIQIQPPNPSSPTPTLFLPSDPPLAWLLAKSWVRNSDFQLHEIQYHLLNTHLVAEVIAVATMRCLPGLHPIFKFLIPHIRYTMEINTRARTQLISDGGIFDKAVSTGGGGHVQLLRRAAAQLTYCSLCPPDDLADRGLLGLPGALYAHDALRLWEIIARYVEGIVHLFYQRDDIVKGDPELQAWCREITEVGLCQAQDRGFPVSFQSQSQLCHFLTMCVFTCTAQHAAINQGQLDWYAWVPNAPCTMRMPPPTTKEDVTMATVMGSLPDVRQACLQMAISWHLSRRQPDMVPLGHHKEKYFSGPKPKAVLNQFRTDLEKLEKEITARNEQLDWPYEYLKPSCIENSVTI
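Purified human 12hLO (150 nM final) in 25 mM Hepes, 0.01% Triton X-100, pH 7.0 was preincubated 15 min at room temperature with compound. Then 40 uM arachidonic acid was added, 30 min. Hydroperoxide was read by Fe-XO absorbance ratio 573/405 nm.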
An asterisk follows results filed as active; ? = inconclusive; nt = no result given; ! = not active in a repeat; [ ] = another dose, or the depositor's remark. Unless noted, the call rests on the fitted dose curve; in most records, active means well fitted curve in the direction sought with a large enough effect; inconclusive means small, poorly fitted or top-dose-only effect, or another doubt; inactive means no such curve, though single readings can be large; an effect the other way counts as inactive or inconclusive. Unless noted, on the % scale 0 is the no-effect control and ±100 the full control effect.

SMILES	HT1080-NT tox	HT1080 IDH1KD tx	IL1B secr inh	TDP1 cell CPT	TDP1 cell noCPT	ALOX12 inh
Cn1c(-c2ccc(Cl)cc2)cnc1NCc1cc2c(cc1[N+](=O)[O-])OCO2	-13%	-4%	-82*	?	?	?
OC(c1ccc(Cl)c(F)c1)c1ncc(-c2cccc3ccccc23)[nH]1 (stereo not given)	?	?	-60*	?	?	-25%
C[C@@]12C(=O)Nc3cc(Cl)ccc3C(=O)N1[C@H]1c3cc(Br)ccc3OC[C@@H]1[C@@H]2c1ccccc1	?	?	-23	15µM*	23µM*	-4%
c1ccc2c(c1)[nH]c1c(N3CCN(C4CCCCC4)CC3)ncnc12	?	-22%	7	?	15µM*	-15%
Cc1ccc(Cl)cc1N1CCN(CC(=O)NC2CCCc3ccccc32)CC1 (stereo not given)	?	?	-9	?	16µM*	8%
COc1cc2c(Nc3ccc(Br)cc3F)ncnc2cc1OCC1CCN(C)CC1	nt	nt	nt	4.7µM*	4.7µM*	-27%[57.4 µM]
Cc1ccc2nc(SCC(=O)Nc3ccc4c(c3)OCO4)[nH]c2c1	nt	nt	nt	nt	nt	-17%
COC(=O)c1c(NC(=O)CS(=O)(=O)c2ccc(C)cc2)sc2c1CCCC2	nt	nt	nt	?	16µM*	?
Cc1ccc2oc(=O)c3cnn(CC(=O)N4CCN(c5cc(Cl)ccc5C)CC4)c3c2c1	nt	nt	nt	?	16µM*	-2%
CCCNS(=O)(=O)c1ccc2nc(NC(=O)c3ccc(F)cc3)sc2c1	nt	nt	nt	8.2µM*	21µM*	?
COc1ccc(C(=O)N2CCc3ccccc3C2)cc1S(=O)(=O)N1CCCC1	8%	-1%	25	?	?	11%
O=c1cc2nc(-c3cccs3)nc(SCCOc3ccc(Cl)cc3)n2[nH]1	nt	nt	nt	?	?	-22%
COc1ccccc1-c1nc(C#N)c(N2CCN(C(=O)c3ccccc3)CC2)o1	nt	nt	nt	nt	nt	19%
CN(CCOC(=O)/C=C/c1ccccc1)C(C)(C)C	14%	14%	-3	3%	2%	-5%
Cc1ccc(NC(=O)c2ccc3c(c2)OCCO3)cc1S(=O)(=O)Nc1cccc(Cl)c1	-6%	-11%	-57*	16µM*	21µM*	-14%
COc1ccc(C(C(=O)NC2CCCCC2)N(C(=O)c2sc(C)nc2C)c2ccccc2)cc1 (stereo not given)	6%	0%	28	9%	-24%	-7%
Cc1ccc2c(C)c(C(=O)N3CCN(c4ncccn4)CC3)oc2c1C	-14%	-12%	-6	21µM*	16µM*	2%
CCOC(=O)C1=C(Nc2ccccc2)O/C(=C/c2ccc(F)cc2)C1=O	nt	nt	nt	nt	nt	34%
O=C1C[C@H](c2ccc(O)cc2)Oc2cc(O[C@@H]3O[C@H](CO)[C@@H](O)[C@H](O)[C@H]3O)cc(O[C@@H]3O[C@H](CO)[C@@H](O)[C@H](O)[C@H]3O)c21	19%	17%	17	7%	3%	-9%
O=C1C(Cl)=C(Nc2ccc3cn[nH]c3c2)C(=O)c2ccccc21	?	2.6µM*	-99*	1.6µM*	2.1µM*	?
COc1ccc(-c2cc(C(=O)NCc3ccc(F)cc3)c3ccccc3n2)c(OC)c1	nt	nt	nt	nt	nt	16µM*
CCOC(=O)c1ccc(NC(=O)c2sc3nc(-c4ccc(F)cc4)cn3c2C)cc1	nt	nt	nt	nt	nt	-29%
COc1ccc(CNC(=O)C2CC(c3ccccc3C(F)(F)F)=NO2)cc1 (stereo not given)	8%	4%	-15	0%	-10%	?
Cc1cc(C(=O)NNc2ccc(Cl)cc2)no1	2.3µM*	2.6µM*	4	10%	?	?
CC(=O)OC/C=C(C)/C=C/C=C(C)/C=C/C1=C(C)CCCC1(C)C	nt	nt	nt	?	23µM*!	?
SMILES	HT1080-NT tox	HT1080 IDH1KD tx	IL1B secr inh	TDP1 cell CPT	TDP1 cell noCPT	ALOX12 inh
CCCCCCCCN1C(=O)[C@@H](CC(=O)N2CCOCC2)C[C@@]2(C(=O)OC)C1=C[C@H](C(C)(C)C)O[C@@H]2C	nt	nt	nt	nt	nt	-8%
O=C(CCN1C(=O)C2C3CC(C(Br)C3Br)C2C1=O)OCC(=O)c1ccc([N+](=O)[O-])cc1 (stereo not given)	nt	nt	nt	nt	nt	5%
COc1ccc(-c2cn3c(C)c(C(=O)Nc4cc(NC(C)=O)ccc4OC)sc3n2)cc1	?	?	5	13µM*	9.2µM*	-4%
N#CCCCN1C(=O)C(=C(C#N)C#N)c2ccccc21	-7%	-2%	-3	16µM*	?	?
Cc1cc(Cl)ccc1C(O)c1ncc(-c2ccc(Cl)cc2)[nH]1 (stereo not given)	?	?	-10	13µM*	?	-18%
CC(=O)c1ccc(S(=O)(=O)NCCC(=O)NC2CCC(C)CC2)cc1 (stereo not given)	nt	nt	nt	nt	nt	6%
O=C1c2cccnc2-c2ncccc21	19%	11%	6	1%	-15%	-4%
O=C(N1CCc2c(nc[nH]c2=O)C1)C1(S(=O)(=O)c2ccccc2)CC1	nt	nt	nt	nt	nt	19%
CCN(CC)CCOc1ccc(-c2nc3cc(Cl)ccc3s2)cc1	nt	nt	nt	4.7µM*	4.7µM*	nt
CSc1ccccc1C(=O)C1CCCN(Cc2c(C)n(C)n(-c3ccccc3)c2=O)C1 (stereo not given)	-5%	-3%	-4	?	29µM*	-2%
CCCN1CCN(c2nnc(-n3cccc3CNCc3ccc(OC)cc3OC)s2)CC1	nt	nt	nt	nt	nt	87%
